# Measured values published in PubChem BioAssay (NCATS).
# Where “and” joins values, the source holds several entries; their conditions need not be identical. Equal values may be shown once. Inconclusive results are not listed. Values without a mark were called inactive. The call rests on the fitted dose curve; in most records, active means well fitted curve in the direction sought with a large enough effect; inconclusive means small, poorly fitted or top-dose-only effect, or another doubt; inactive means no such curve, though single readings can be large or run the other way. *1 amine or outer side, *2 acyl side, *3 side chain or, on linkers, in order; H or OH if unused. Where a SMILES comes first, the peptide text is derived from it. Bridges are numbered along the chain shown (N, C = ends). [ ]: non-standard residue; d: D form. The star is where a group is joined. X5 = NC1=N[C@@H]([C@H](N[*:1])C(=O)[*:2])C[C@H](O)N1; ΔAla(Z-3-ureido) = NC(=O)N/C=C(\N)C(=O)O; β3hOrn = NCCC[C@H](N)CC(=O)*; Dap = NC[C@H](N)C(=O)O
# Assay: qHTS Assay for Identifying Gametocytocidal Compounds (AID 743244);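 further: actives lower the fluorescent signal which means gametocytes are killed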
# Settings: P. falciparum 3D7 stage III-V gametocytes, alamarBlue, 72 h; max response: hits give low values
# Procedure, shortened: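 Compounds are pinned into medium, gametocytes (stage III–V, 3D7, 20,000 cells/well) added, and plates held 72 h at 37 °C in 5% CO2. AlamarBlue follows for 24 h before fluorescence reading.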
# On the % scale 0 is the no-effect control and ±100 the full control effect.
row,SMILES,max response
1,NC(=O)[C@@H]1CCCN1C(=O)[C@H](Cc1cnc[nH]1)NC(=O)[C@@H]1CCC(=O)N1,7.17%
2,CCCCCCCCCCCC(=O)OCC(O)CO (stereo not drawn),3.54%
3,C[C@]12CC[C@@H]3c4ccc(O)cc4CC[C@H]3[C@@H]1CC[C@@H]2OP(=O)(O)O,-0.293%
4,c1ccc2c(c1)OCC(CN1CCCCC1)O2 (stereo not drawn),-2.04%
5,CCC(Cc1c(I)cc(I)c(O)c1I)C(=O)O (stereo not drawn),11.2%
6,OC[C@@H](O)C(O)[C@H](O)CO,3.78%
7,OC[C@H]1OC([S-])[C@H](O)[C@@H](O)[C@@H]1O.[Au+] (stereo partly drawn),-13.3%
8,C[C@@](Cc1ccc(O)c(O)c1)(NN)C(=O)O,-3.47%
9,C=CC1=C(C(=O)O)N2C(=O)[C@@H](NC(=O)/C(=N\O)c3csc(N)n3)[C@H]2SC1 (stereo in doubt),1.2% and 8.54%
10,CC(O)[C@@H]1NC(=O)[C@H](Cc2ccccc2)NC(=O)[C@H](C(C)O)NC(=O)[C@H](CCCCN)NC(=O)[C@H](Cc2c[nH]c3ccccc23)NC(=O)[C@H](Cc2ccccc2)NC(=O)[C@H](Cc2ccccc2)NC(=O)[C@H](CC(N)=O)NC(=O)[C@H](CCCCN)NC(=O)[C@@H](NC(=O)CNC(=O)[C@H](C)N)CSSC[C@@H](C(=O)O)NC(=O)[C@H](CO)NC1=O (stereo partly drawn),1.43%
11,O=C(O)[C@@H]1C[C@H](CP(=O)(O)O)CCN1,11.7%
12,C[S+](C)CCC(N)C(=O)O (stereo not drawn),3.96%
13,CC(=O)[C@@]1(O)CC[C@H]2[C@@H]3C=C(Cl)C4=CC(=O)[C@@H]5C[C@@H]5[C@]4(C)[C@H]3CC[C@@]21C,3.29%
14,C[C@H](N)C(=O)N[C@@H](C)P(=O)(O)O,2.87%
15,CCCC1C(=O)N2C(N(C)C)=Nc3ccc(C)cc3N2C1=O (stereo not drawn),6.87%
16,CCN(CC)CCOc1ccccc1OC,-0.561%
17,CC(C)[C@H](N)C(=O)OCC(CO)OCn1cnc2c(=O)[nH]c(N)nc21 (stereo partly drawn),-1.87%
18,O=C1C2CC3CC1CC(O)(C3)C2,6.58%
19,NCCC[C@H](N)CC(=O)N[C@H]1CNC(=O)[C@H]([C@H]2C[C@H](O)NC(N)=N2)NC(=O)/C(=C/NC(N)=O)NC(=O)[C@H](CO)NC(=O)[C@H](CO)NC1=O (β3hOrn-[Dap]SS[ΔAla(Z-3-ureido)][X5]; lactam 1-C),13.7%

row,SMILES,max response
1,CCCCCc1ccc(C)cc1O,3.19%
2,Cn1cc(NC(=O)c2cc(NC(=O)c3cc(NC=O)cn3C)cn2C)cc1C(=O)NCCC(=N)N,6.22%
3,Cc1cccc(Nc2ncccc2C(=O)O)c1C,39.6%
4,CC1CCCC(C)N1NC(=O)c1ccc(Cl)c(S(N)(=O)=O)c1 (stereo not drawn),7.73%
5,FC(F)(F)COCC(F)(F)F,3.82%
6,CCCCCCCCCCCCCCCCCCCCCC(=O)Nc1ccn([C@@H]2O[C@H](CO)[C@@H](O)[C@@H]2O)c(=O)n1,-10.3%
7,CCC[C@@H]1C[C@@H](C(=O)N[C@@H]([C@H]2O[C@H](SC)[C@H](O)[C@@H](O)[C@H]2O)[C@H](C)Cl)N(C)C1,-8.48%
8,CC(C)c1ncc([N+](=O)[O-])n1C,3.27%
9,CC1=C(/C=C/C(C)=C/C=C/C(C)=C/C(=O)Oc2c(C)c(C)c3c(c2C)CC[C@@](C)(CCC[C@H](C)CCC[C@H](C)CCCC(C)C)O3)C(C)(C)CCC1,0.0927%
10,CC(C)OC(=O)Nc1ccc2nc(-c3cscn3)[nH]c2c1,-0.783%
11,CN1C(=O)OC(C)(C)C1=O,8.47%
12,CC(=O)[O][Al][O]C(C)=O,-11.1%
13,C=N[C@@H](C(=O)N[C@@H]1C(=O)N2[C@@H]1SC(C)(C)[C@@H]2C(=O)O)c1ccccc1,-0.476%
14,CC/C=C\C/C=C\C/C=C\C/C=C\C/C=C\CCCC(=O)O,-4.05%
15,O=C(/C=C/c1cccc(F)c1)NC1CC1,-1.6%
16,CC(/C=C/C=C(\C)C(=O)O[C@@H]1O[C@H](CO[C@@H]2O[C@H](CO)[C@@H](O)[C@H](O)[C@H]2O)[C@@H](O)[C@H](O)[C@H]1O)=C\C=C\C=C(C)\C=C\C=C(/C)C(=O)O[C@@H]1O[C@H](CO[C@@H]2O[C@H](CO)[C@@H](O)[C@H](O)[C@H]2O)[C@@H](O)[C@H](O)[C@H]1O,5.1%
17,COC1[C@@H](O[C@@H]2O[C@H](C)[C@@H](O[C@H]3C[C@@](C)(O)[C@H](OC(=O)CC(C)C)[C@H](C)O3)[C@H](N(C)C)[C@H]2O)[C@@H](CC=O)C[C@@H](C)[C@@H](O)/C=C/C=C/C[C@@H](C)OC(=O)C[C@H]1OC(C)=O (stereo partly drawn),6%
18,CC(C)(CO)[C@@H](O)C(=O)NCCCC(=O)O,-4.37%
19,O=C1N=C2SCCN2C(=O)C1Cc1ccc(Cl)cc1 (stereo not drawn),-5.09%
